# Test results from PubChem BioAssay AID651791 (National Center for Advancing Translational Sciences (NCATS), 2012).
# Inconclusive results are not listed. Activity calls are given as the source filed them. The call rests on the fitted dose curve; in most records, active means well fitted inhibition curve with a large enough effect; inconclusive means small, poorly fitted or top-dose-only effect; inactive means no such curve, though single readings can be large or run the other way.
# Test: InCell qHTS Assay for Inhibitors of the mTORC1 Signaling Pathway in MEF (Tsc2-/-, p53-/-) Cells: Hit Validation;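 further: phospho-S6 Ser235/236 signal normalized to propidium iodide cell count per well; nearly all actives have a fitted effect of over 75% in size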
# Conditions: phospho-rpS6 immunofluorescence, 24 h; activity change, negative = inhibition: at 38.3 µM (top of the series)
# Potency means the concentration at half of the fitted maximal effect.
SMILES,Potency,"activity change, negative = inhibition [%]"
Cc1cccc(CS(=O)(=O)c2ncc(Cl)c(C(=O)NCc3ccccc3)n2)c1,10.4 µM (active),–
O=C(Nc1ccc(F)c(F)c1)c1ccc(F)c(S(=O)(=O)N2CCC3(CC2)OCCO3)c1,–,-100
CCS(=O)(=O)c1ncc(Cl)c(C(=O)NCc2ccccc2)n1,10.4 µM (active),–
CCCCN(C)CCNC(=O)c1cc2c(=O)n(C)c3ccccc3c2n1C,–,-100
COc1cc(C(=O)n2nc(C)c(Sc3ccc(Cl)cc3)c2C)cc(OC)c1OC,–,-100
COCc1oc2ccc(NS(=O)(=O)c3ccc(C)cc3)cc2c1C(=O)OC,–,-6.75
COC(=O)c1cc2sc(C)cc2n1Cc1ccccc1,–,-100
Cc1cc(C)cc(NC(=O)c2cnn(-c3ccc(C)c(C)c3)c2C2CCNCC2)c1,–,-19.5
O=C(c1ccco1)n1nc(-c2ccc(Cl)cc2)nc1NCc1ccccc1,–,-100
CC1=Nc2cc(C(=O)NCCc3ccc(Cl)cc3)ccc2Sc2ccc(C)cc21,–,-100
COC(=O)c1ccccc1NC(=O)CSc1n[nH]c(CC(C)C)n1,–,-100
COc1cccc(-n2c(-c3ccco3)nc3c(cnn3-c3ccc(C)cc3)c2=O)c1,–,-100
COc1ccc(C(=O)c2sc(Nc3ccccc3)nc2N)cc1,–,-100
CCCN1CCN(c2ncnc3sc(C(=O)Nc4ccc(OC(F)(F)F)cc4)c(C)c23)CC1,–,-100
CCOC(=O)c1ccc2ncc(C(=O)OCC)c(NCCc3ccc(OC)c(OC)c3)c2c1,–,-100
Cc1cc(-c2ccc(S(=O)(=O)Nc3cccc(C)c3C)s2)on1,–,-21.8
Cc1ccc(-c2cc(C(=O)N3CCN(c4ccccc4)CC3)c3ccccc3n2)cc1C,–,-100
CCOC(=O)c1sc2ccccc2c1S(=O)(=O)Nc1ccc(CC)cc1,–,-100
Cc1cccc(N2CCN(C(=O)C3CCN(C(=O)c4cc5sccc5n4C)CC3)CC2C)c1 (configuration not stated),–,-100

SMILES,Potency,"activity change, negative = inhibition [%]"
Nc1c(C(=O)NCc2ccccc2)nnn1Cc1cccc(Br)c1,–,-100
CCOC(=O)c1cnc2ccc(C)cc2c1Nc1ccc(N(CC)CC)cc1,–,-100
COc1cccc(-c2nc(SCC(=O)NCC3CCCO3)c(-c3ccc(F)cc3)[nH]2)c1 (configuration not stated),–,-100
Cc1ccc2nc(/C(C#N)=C/c3ccc(-c4ccc(F)cc4F)o3)[nH]c2c1,–,-100
Cc1oc2c(cc(NS(=O)(=O)c3ccc(C(C)C)cc3)c3ccccc32)c1C(=O)OCc1ccccc1,–,-1.72
CCCS(=O)(=O)c1ncc(Cl)c(C(=O)N2CCN(c3ccc(OC)cc3)CC2)n1,1.85 µM (active),–
COc1ccc(C(F)(F)F)cc1NC(=O)c1sc2nc(-c3cccs3)ccc2c1N,–,-11
CCOc1ccccc1NC(=O)CSc1cc(=O)n(CC)c2ccccc12,–,-100
COc1ccc(-c2ccc(CCC(=O)O)n2-c2ccccc2O)cc1,–,-7.96
Cc1cccc(NC(=O)c2c(NC(=O)C(F)(F)F)sc3c2CCCCC3)c1,–,-100
CCN(C(=O)C(NS(=O)(=O)c1ccc(Br)s1)c1ccccc1)c1ccc(C)c(C)c1 (configuration not stated),–,-15.2
Cc1ccc(-c2csc(-c3cc4c([nH]c3=O)CC(c3ccccc3)CC4=O)n2)cc1 (configuration not stated),–,-100
CCCCn1c(=N)n(CCOc2ccccc2OC)c2ccccc21,7.36 µM (active),–
CC(C)CCNC(=O)c1cccc(Nc2nc3ccccc3n3nnnc23)c1,4.14 µM (active),–
CC1=C(C(=O)Nc2ccc(C)cc2C)C(c2cc(Br)ccc2F)n2ncc(C(=O)Nc3ccc(C)cc3)c2N1 (configuration not stated),14.7 µM (active),–
Cc1cccc(OCc2ccc(-c3nc(C#N)c(NCCN(C)C)o3)o2)c1,–,-100
CCn1c(=O)sc2cc(NS(=O)(=O)c3ccc(F)c(C)c3)ccc21,–,-100
Cc1nn(CC(=O)N2CCN(c3ccccc3F)CC2)c(=O)c2cccn12,–,-100
